This is a sample that favours compounds with a hit; in the whole collection about 2.5% have one here.
p53ts 32C tox: cytotoxicity in p53ts cells at permissive temperature. Potency, µM (titrated, usually from 46.1 µM), inactives show top-dose activity change, negative = cytotoxicity, usual class: cytotoxic. actives 0.93% (n = 130,000). H1299-p53A138V at 32C, ATP luminescence viability, 24 h;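 further: 0% = DMSO and -100% = full killing by reference compound; nearly all actives have a fitted effect of over 55% in size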
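Viability by ATPlite luminescence after 24 h compound treatment (up to 46 uM) at the permissive 32C. Cells are H1299 carrying p53 A138V. Scale runs from DMSO basal to 100 uM tamoxifen as full kill; AC50 from Hill fits.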
Caspase-7 inhib: allosteric or competitive inhibitors of human caspase-7; P55210; recombinant caspase-7, Ac-DEVD-AFC fluorescence rate; Potency, µM (titrated, usually from 57.5 µM), inactives show at the top dose activity change, negative = inhibition, usual class: inhibitors; actives 0.02% (n = 75,000); AID 889; active means well fitted inhibition curve with a large enough effect in the main read-out, with a control signal flat, not every such curve was filed as active; inconclusive means small, poorly fitted or top-dose-only effect, or a change in a side signal; further: % of control where 0% means no effect
IkB sig inh: inhibitors of IkB signaling in ABC-DLBCL cells. ABC-DLBCL IkBa-CBG/CBR dual luciferase ratio, 4 h; response scale: scaled: untreated 0%, proteasome inhibitor 100%. Potency, µM (series often up to 57.1 µM), without a hit: at the highest dose IkBa stabilization activation. actives 0.04% (n = 110,000); active means well fitted curve in the direction sought with a large enough effect in the signal ratio, not every such curve was filed as active; inconclusive means small, poorly fitted or top-dose-only effect, or a change in a side signal; the % refers to the signal ratio;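 further: the direction sought is a rising ratio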
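Luminescence ratio of IκBα-fused green versus native red beetle luciferase in OCI-Ly3 cells, 4 h post-doxycycline with compound; red signal alone, scaled from basal (0%) to zero light (-100%), flagged nonspecific or cytotoxic effects.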
Caspase-1 inhib: caspase-1 (human) inhibition, allosteric or competitive; AID 900; Caspase-1 enzyme, Ac-WEHD-AFC fluorogenic rate; actives 0.03% (n = 75,000); Potency, µM (doses to about 57.5 µM), for inactives: at the highest dose activity change, negative = inhibition, hits mostly inhibitors; P29466;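 further: plate controls were vehicle for no effect and no substrate for full effect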
p53ts 39C tox: kills p53ts cells at the nonpermissive temperature. H1299-p53A138V viability at 39C, ATP luminescence, 24 h. Potency, µM (highest dose often 46.1 µM), for the others: at the top dose activity change, negative = cell killing, hits mostly cytotoxic. actives 1.5% (n = 130,000). AID 902; further: on the % scale 0 is the no-effect control and ±100 the full control effect; nearly all actives have a fitted effect of over 55% in size
FLuc inh: blocks Photinus pyralis firefly luciferase activity | P08659 | purified firefly luciferase, luminescence, 8 min | Potency, µM (highest dose often 57.1 µM), without a hit: at the highest dose activity change, negative = inhibition, actives largely listed as inhibitors | actives 2.2% (n = 72,000); further: on the % scale 0 is the no-effect control and ±100 the full control effect; nearly all actives have a fitted effect of over 40% in size
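Luminescence read-out after 8 min at room temperature; enzyme reaction used luciferin plus 10 uM ATP (linear range) in imidazole buffer pH 7.2 with KCl, MgCl2, Tween 20 and BSA. Each sample was run as a titration.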
An asterisk follows results filed as active; ? = inconclusive; . = no result given; [ ] = another dose, or the depositor's remark. Unless noted, the call rests on the fitted dose curve; in most records, active means well fitted curve in the direction sought with a large enough effect; inconclusive means small, poorly fitted or top-dose-only effect, or another doubt; inactive means no such curve, though single readings can be large; an effect the other way counts as inactive or inconclusive. Potency means the concentration at half of the fitted maximal effect.

SMILES	p53ts 32C tox	Caspase-7 inhib	IkB sig inh	Caspase-1 inhib	p53ts 39C tox	FLuc inh
CC(C)Nc1nnc(SCC(=O)Nc2ccc(F)cc2)s1	10%	0%	?	1%	-5%	0%
CC(C)Oc1ccc(N2CC(C(=O)Nc3ccccc3F)CC2=O)cc1 (configuration not stated)	-1%	-1%	1%	1%	6%	1%
CCCCCCc1nnc(NC(=O)OCC)s1	-2%	0%	-4%	0%	-7%	-4%
Cc1cc(C)cc(N2C(=O)CS(=O)(=O)C23C(=O)N(Cc2ccc(F)cc2)c2ccc(C)cc23)c1 (configuration not stated)	2%	.	-1%	.	6%	.
COc1ccc(C(=O)Nc2cccc(OC)c2)cc1	10µM*	-1%	?	-3%	13µM*	7.9µM*
CC(C)(C)c1ccc(-c2conc2N)cc1	?	-1%	-3%	0%	?	10µM*
O=C(CC(c1ccccc1)c1cc(Br)ccc1O)NCC1(c2ccccc2)CCCC1 (configuration not stated)	?	.	?	.	10µM*	.
COc1cc(NC(=O)COc2ccc(F)cc2)nc(OC)n1	11%	-3%	0%	-2%	21%	0%
CCCCN(CCCC)S(=O)(=O)c1ccc(C(=O)Nc2nnc(CSC)o2)cc1	-20%	-1%	0%	-1%	16µM*	3%
CN1C(=O)NC(c2ccccc2)C2=C1CN(c1cccc(C(F)(F)F)c1)C2=O (configuration not stated)	0%	-3%	1%	-3%	-5%	2%
C=C1C(=O)C=C2CN(C(=O)c3ccccc3)[C@@](Cc3ccc(OC)cc3)(C(=O)OC)[C@@H]12	3.2µM*	0%	.	11%	20µM*	.
O=C(Nc1ccccc1O)c1ccccc1O	-23%	1%	?	-4%	?	20µM*
Cc1ccc2cc3cc(C(=O)N4CC(C)CC(C)C4)oc3nc2c1 (configuration not stated)	-2%	-3%	?	-4%	-18%	-7%
COc1ccc(-n2c(=O)c(-c3ccccc3)nc3cnc(N4CCN(C)CC4)nc32)cc1	5%	?	-4%[11.4 µM]	?	-1%	2%[11.4 µM]
Cc1cc(NC(=O)NC(=O)c2ccc(F)cc2F)n[nH]1	?	-5%	?	-1%	?	16µM*
CCOc1ccccc1NC(=O)c1ccc2c(Cl)c3c(nc2c1)CCC3	?	.	?	.	4µM*	.
Cc1ccc(OC(=O)CSc2nnc(-c3ccc4c(c3)OCO4)o2)cc1	0%	.	2%	.	-7%	.
CCN(CC)C(=O)C1=C(C)Nc2nc3ccccc3n2C1c1ccccc1F (configuration not stated)	1%	.	1%	.	-7%	.
COc1ccc(NC(=O)/C=C\c2ccc(Cl)cc2)cc1	?	-1%	?	-2%	?	13µM*
COc1ccc(S(=O)(=O)Nc2cc(C)on2)cc1OC	1%	0%	0%	0%	3%	1%
COc1ccc(N2CCN(C(=O)NCc3noc4ccccc34)CC2)cc1	5%	.	-1%	.	-2%	.
CC(=O)c1sc(Nc2nc3ccc(F)cc3s2)nc1C	20µM*	-18%	?	?	?	16µM*
Cc1cc(C(=O)Nc2sc3c(c2C#N)CCC3)no1	10µM*	-7%	-2%	-4%	13µM*	16µM*
Cc1ccc2c(c1[N+](=O)[O-])C(=O)c1ccccc1C2=O	10%[1.84 µM]	0%	-4%	0%	-19%	.
COc1ccc(C2C(C#N)=C(N)Oc3n[nH]c(C)c32)cc1CSc1ccccn1 (configuration not stated)	.	.	.	.	.	1%[25.5 µM]
SMILES	p53ts 32C tox	Caspase-7 inhib	IkB sig inh	Caspase-1 inhib	p53ts 39C tox	FLuc inh
Cc1nc(NCc2ccccn2)c2ccccc2n1	1%	-3%	1%	0%	-1%	-5%
O=C(CC(c1ccccc1)c1cc(Br)ccc1O)NCCN1CCOCC1 (configuration not stated)	1%	0%	4%	2%	8%	2%
COc1cc(C(=O)OCC(=O)c2cc(C)n(C)c2C)cc(OC)c1OC	3%	-1%	2%	-1%	-6%	-2%
Cc1cc(N2CCC(C)CC2)n2ncc(-c3ccccc3)c2n1	?	?	?	?	?	16µM*
Cc1cccc2sc(N(Cc3cccnc3)C(=O)CCS(=O)(=O)c3ccccc3)nc12	0%	.	?	.	?	.
CC(C)Cc1nn2cc(-c3cccc(Br)c3)nc2s1	13µM*	.	?	.	10µM*	.
Cc1ccc(-n2nc3ccc(N)cc3n2)cc1	7.9µM*	?	12%	.	7.9µM*	2µM*
CCOc1ccc(N/C=C/C(=O)c2ccccc2)c([N+](=O)[O-])c1	.	.	.	.	5.6µM*	.
O=C(Nc1cccc(Cl)c1)c1cc(-c2ccc3c(c2)OCCO3)on1	?	.	?	.	4µM*	.
Cn1c(-c2ccc(F)cc2)cnc1SCC(=O)N1CCCCC1	-15%	1%	-1%	0%	-18%	16µM*
CC(=O)Nc1cccc(NC(=O)c2ccco2)c1	0%	-1%	.	-2%	-10%	.
CCN1CCN(c2ncnc3c2cnn3-c2cccc(C)c2)CC1	-12%	.	?	.	-19%	.
COc1ccc(NC(=O)CSc2nc3ccncc3[nH]2)c(OC)c1	-6%	.	-1%	.	-27%	.
CC1=CC(=O)c2ccccc2C1=O	25µM*	0%	?	0%	?	0%[25.5 µM]
O=C(/C=C\Nc1ccccn1)c1ccccc1	10µM*	-6%	?	-4%	?	3.2µM*
CC(=O)c1ccc(NC(=O)c2nc3ccccc3nc2N2CCCCC2)cc1	11%	.	?	.	-16%	.
O=c1cc(-c2ccccc2)oc2c(O)c(O)ccc12	?	-5%	.	-1%	13µM*	.
Cn1cc(-c2cc3n(n2)CCC(=O)N3CCCC(=O)NCc2ccc(Cl)cc2)c2ccccc21	?	.	2%	.	13µM*	.
COc1ccc(NC(=O)CCCS(=O)(=O)c2nc(-c3ccc(OC)c(OC)c3)cc(C(F)(F)F)n2)cc1OC	?	.	?	.	2.5µM*	.
Cc1ccc(/C=C/c2onc(C)c2S(=O)(=O)N2CCC(C(=O)N3CCC(N(C)C(C)C)CC3)CC2)cc1	?	.	0%	.	20µM*	.
